What all share (settings): mRNA level, 48 h; actives raise or lower the signal
Read-out in assay [1]: Broad substrate specificity ATP-binding cassette transporter ABCG2 (Homo sapiens) (UniProt Q9UNQ0)
The assay is described as follows: LTEA_HepaRG_ABCG2: Life Technologies and Expression Analysis (LTEA) Assay for ABC Transporter (ABCG2) using HepaRG (AID 2283465). The method in brief: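 ABCG2 transcript was quantified by TaqMan qRT-PCR against three housekeeping genes in HepaRG cells. Cells were treated in duplicate for 48 h across an 8-point half-log series up to 100 uM, with 0.5% DMSO vehicle. Gain or loss versus DMSO was fit.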

Read-out in assay [2]: ATP-citrate lyase (ACLY), ACLY (gene 47)
The assay is described as follows: LTEA_HepaRG_ACLY: Life Technologies and Expression Analysis (LTEA) Assay for ATP-citrate lyase (ACLY) using HepaRG (AID 2283466). Summed up: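 ACLY mRNA quantified by qRT-PCR on Fluidigm arrays against three housekeeping genes, after 48 h chemical treatment of HepaRG cells (top concentration 100 uM, half-log steps, 0.5% DMSO vehicle). Up- or down-regulation fitted relative to DMSO.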

Read-out in assay [3]: Peroxisomal acyl-coenzyme A oxidase 1 (ACOX1) gene, ACOX1 (gene 51)
Put plainly: LTEA_HepaRG_ACOX1: Life Technologies and Expression Analysis (LTEA) Assay for Peroxisomal acyl-coenzyme A oxidase 1 (ACOX1) gene using HepaRG (AID 2283467). Summed up:
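ACOX1 transcript levels were quantified by TaqMan qRT-PCR against three housekeeping genes after 48 h chemical exposure of differentiated human HepaRG cells. Exposure used eight half-log steps topping at 100 uM, 0.5% DMSO vehicle, in duplicate. Bidirectional curve fits were made relative to DMSO.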

Read-out in assay [4]: Alkaline Phosphatase, Placental (ALPP) gene, ALPP (gene 250)
Put plainly: LTEA_HepaRG_ALPP: Life Technologies and Expression Analysis (LTEA) Assay for Alkaline Phosphatase, Placental (ALPP) gene using HepaRG (AID 2283468). The method in brief: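 Differentiated human HepaRG cells were plated and cultured 48 h, then exposed in duplicate for 48 h in serum-free induction medium to eight half-log concentrations from 100 uM in 0.5% DMSO. ALPP mRNA was measured by TaqMan qRT-PCR, normalized to ACTB, GAPDH, POLR2A.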

Read-out in assay [5]: Bcl-2 (BAD) gene, BAD (gene 572)
The assay is described as follows: LTEA_HepaRG_BAD: Life Technologies and Expression Analysis (LTEA) Assay for Bcl-2 (BAD) gene using HepaRG (AID 2283469). Summed up: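 Read-out: qRT-PCR of BAD mRNA, normalized to three housekeeping genes. Human HepaRG cultures got 48 h chemical exposure in 0.5% DMSO, duplicate eight-point half-log series topping at 100 uM. Gain or loss of signal fitted versus DMSO vehicle.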

Read-out in assay [6]: Bcl-2 (BAX) gene, BAX (gene 581)
Put plainly: LTEA_HepaRG_BAX: Life Technologies and Expression Analysis (LTEA) Assay for Bcl-2 (BAX) gene using HepaRG (AID 2283470). Summed up:
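Human HepaRG cells treated in duplicate for 48 h across eight concentrations (max 100 uM, 0.5% DMSO); BAX expression measured by qRT-PCR.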

Read-out in assay [7]: adenosine kinase (ADK) gene, ADK (gene 132)
The assay is described as follows: LTEA_HepaRG_ADK: Life Technologies and Expression Analysis (LTEA) Assay for adenosine kinase (ADK) gene using HepaRG (AID 2283471). The method in brief: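 Read-out is ADK transcript level measured by qRT-PCR and normalised to three housekeeping genes. Cells are human HepaRG, dosed for 48 h at up to 100 uM in 0.5% DMSO. Gain or loss of signal is fitted against DMSO controls.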

Read-out in assay [8]: Alpha-fetoprotein (AFP) gene, AFP (gene 174)
The assay is described as follows: LTEA_HepaRG_AFP: Life Technologies and Expression Analysis (LTEA) Assay for Alpha-fetoprotein (AFP) gene using HepaRG (AID 2283472). Summed up:
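Measures AFP mRNA change in HepaRG after 48 h chemical exposure (8 half-log concentrations, highest 100 uM, 0.5% DMSO). Fold change relative to DMSO, fitted in both directions.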

Read-out in the next assay: BCL2L11 (gene 10018)
The assay is described as follows: LTEA_HepaRG_BCL2L11: Life Technologies and Expression Analysis (LTEA) Assay for Bcl-2 (BCL2L11) gene using HepaRG (AID 2283473). Summed up:
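Differentiated human HepaRG cells in serum-free induction medium were exposed in duplicate for 48 h to eight concentrations (top 100 uM, half-log steps, 0.5% DMSO). BCL2L11 mRNA was quantified by TaqMan qRT-PCR, normalized to ACTB/GAPDH/POLR2A, bidirectional fit versus DMSO.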

Read-out in assay [9]: Apolipoprotein A-V (APOA5) gene, APOA5 (gene 116519)
The assay is described as follows: LTEA_HepaRG_APOA5: Life Technologies and Expression Analysis (LTEA) Assay for Apolipoprotein A-V (APOA5) gene using HepaRG (AID 2283474). The method in brief:
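Differentiated human HepaRG cells were exposed in duplicate for 48 h to eight half-log concentrations from 100 uM in 0.5% DMSO. APOA5 mRNA was quantified by TaqMan qRT-PCR, normalized to ACTB, GAPDH and POLR2A, and fitted bidirectionally against DMSO.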

The source made the active and inactive calls. Rule for the calls: active = hit-call score of the fitted dose curve at least 0.9, where 1 is the maximum; inactive = score below 0.9.

Sequence of Broad substrate specificity ATP-binding cassette transporter ABCG2 (Homo sapiens) (Q9UNQ0 whole entry, looked up): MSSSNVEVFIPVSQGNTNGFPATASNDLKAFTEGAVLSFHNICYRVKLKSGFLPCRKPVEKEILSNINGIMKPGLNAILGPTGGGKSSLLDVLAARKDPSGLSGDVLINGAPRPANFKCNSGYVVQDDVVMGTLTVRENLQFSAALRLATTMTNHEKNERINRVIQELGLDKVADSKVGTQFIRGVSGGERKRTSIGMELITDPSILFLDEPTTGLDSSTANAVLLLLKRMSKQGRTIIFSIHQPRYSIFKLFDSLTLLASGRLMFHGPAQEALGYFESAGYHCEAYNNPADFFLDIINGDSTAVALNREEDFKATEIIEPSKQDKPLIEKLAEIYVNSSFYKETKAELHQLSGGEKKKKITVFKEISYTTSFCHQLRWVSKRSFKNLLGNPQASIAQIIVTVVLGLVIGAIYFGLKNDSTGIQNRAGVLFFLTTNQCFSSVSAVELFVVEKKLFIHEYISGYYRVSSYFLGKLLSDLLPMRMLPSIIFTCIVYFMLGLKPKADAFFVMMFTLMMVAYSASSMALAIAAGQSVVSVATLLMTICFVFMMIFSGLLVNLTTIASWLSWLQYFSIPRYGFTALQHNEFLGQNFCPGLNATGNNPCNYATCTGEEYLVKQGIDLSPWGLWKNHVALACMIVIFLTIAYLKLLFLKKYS

What is called AC50 is the midpoint of the concentration-response curve, whichever way the signal moves. For `N=C(N)c1ccc(OCCCCCOc2ccc(C(=N)N)cc2)cc1`, the concentration at half-maximal activity (AC50) is 2.79 µM (active) in [1]; 35.9 µM (active) in assay [2]; 29 µM (active) in assay [3]; 6.28 µM (active) in assay [6]; 30.5 µM (active) in assay [7]; 7.45 µM (active) in assay [8]. The concentration at half-maximal activity (AC50) with BCL2L11 (gene 10018) was 3.64 µM (active); in [9], 11.4 µM (active). In addition, the compound was called inactive in assay [4] and in assay [5].

As to `CCCCCCCCCCCCOS(=O)(=O)O`, the result in assay [1], in assay [2], in assay [3], in assay [4], in assay [5] and in [7] was inactive. The outcome (in the assay with BCL2L11 (gene 10018); in [9]) was inactive. The AC50 in assay [6] was 50 µM (active); in assay [8], 77.7 µM (active).

Consider `CCC(C)c1ccccc1O` (stereo not drawn), for which the result in assay [1], in assay [3], in assay [4], in assay [5], in [6] and in assay [7] was inactive. Further, the call (in assay [8]; with BCL2L11 (gene 10018); in [9]) was inactive.

As for `CS(=O)(=O)c1ccc([C@@H](CC2CCCC2)C(=O)Nc2cnccn2)cc1Cl`, the concentration at half-maximal activity (AC50) was 12.8 µM (active) in assay [1]; 81.2 µM (active) in assay [4]; 41.3 µM (active) in assay [6]; 69.8 µM (active) in assay [8]; 71.2 µM (active) in [9]. Further, the compound was classed as inactive (in [2]; in assay [3]; in [5]; in assay [7]; with BCL2L11 (gene 10018)).

Consider `CCCCCCCCCCCCCCC`, for which the result in assay [1], in assay [2], in assay [3], in assay [4], in [5] and in [6] was inactive. The compound was classed as inactive (in assay [7]; in assay [8]; in the assay with BCL2L11 (gene 10018); in assay [9]).

Consider `CCCCC(CC)C(=O)O` (stereo not drawn), for which the compound was called inactive in assay [1], in assay [2], in [3], in assay [4], in assay [5] and in assay [6]. Also, the call (in [7]; in assay [8]; with BCL2L11 (gene 10018); in assay [9]) was inactive.

On to `CC(=O)Nc1ccc(O)cc1`, for which the call in assay [1], in [2], in assay [3], in assay [4], in assay [5] and in assay [6] was inactive. Further, the outcome (in assay [7]; in assay [8]; in the assay with BCL2L11 (gene 10018); in [9]) was inactive.

On to `O=C1NS(=O)(=O)c2ccccc21`, for which the compound was called inactive in assay [1], in assay [2], in assay [3], in assay [4], in assay [5] and in [6]. The compound was called inactive (in assay [7]; in assay [8]; with BCL2L11 (gene 10018); in assay [9]).

On to `CCCCC=O`, for which the result in assay [1], in [2], in assay [3], in [4], in assay [5] and in assay [6] was inactive. The call (in assay [7]; in assay [8]; with BCL2L11 (gene 10018); in [9]) was inactive.

As to `CCCCc1oc2ccccc2c1C(=O)c1cc(I)c(OCCN(CC)CC)c(I)c1`, the AC50 in assay [1] was 61 µM (active); in assay [2], 59.4 µM (active); in assay [4], 22.8 µM (active); in [6], 65.2 µM (active); in assay [8], 11.9 µM (active); in assay [9], 61.6 µM (active). Further, the call (in [3]; in assay [5]; in assay [7]; in the assay with BCL2L11 (gene 10018)) was inactive.

For the compound `CN(C)CCOC(c1ccccc1)c1ccccc1`, the compound was called inactive in [1], in assay [3], in [4], in [5], in assay [6] and in [7]. Further, the compound was classed as inactive (with BCL2L11 (gene 10018); in [9]). For the same compound, the half-maximal activity concentration (AC50) was 81.6 µM (active) in assay [2] and 73.9 µM (active) in assay [8].

As for `CN(Cc1cnc2nc(N)nc(N)c2n1)c1ccc(C(=O)N[C@@H](CCC(=O)O)C(=O)O)cc1`, the result in assay [1], in assay [2], in assay [4], in [5], in [6] and in [7] was inactive. The compound was classed as inactive (in the assay with BCL2L11 (gene 10018); in assay [9]). Moreover, the AC50 in assay [8] was 0.231 µM (active).

Turning to `O=C(c1ccccc1)c1ccccc1`, the outcome in assay [1], in assay [2], in assay [3], in assay [4], in [5] and in assay [6] was inactive. Further, the outcome (in assay [7]; in assay [8]; in the assay with BCL2L11 (gene 10018); in [9]) was inactive.

Regarding `Cc1[nH]nc2c1N=C(c1ccccc1Cl)c1cc([N+](=O)[O-])ccc1N2`, the compound was classed as inactive in [1], in [2], in [5] and in assay [7]. In addition, the AC50 in assay [3] was 20.1 µM (active); in assay [4], 1.59 µM (active); in [6], 3.85 µM (active); in assay [8] it was 4.36 µM (active); in the assay with BCL2L11 (gene 10018) it was 2.82 µM (active); in assay [9], 9.84 µM (active).

As for `OCC(CO)(CBr)CBr`, the result in assay [1], in [2], in [3], in assay [4], in [5] and in [6] was inactive. Also, the outcome (in [7]; in [8]; with BCL2L11 (gene 10018); in assay [9]) was inactive.

Regarding `O=C(CCCN1CCC(O)(c2ccc(Cl)cc2)CC1)c1ccc(F)cc1`, the compound was called inactive (in assay [1]; in [5]; in [7]; with BCL2L11 (gene 10018); in [9]). For the same compound, the concentration at half-maximal activity (AC50) was 32 µM (active) in assay [2]; 67 µM (active) in assay [3]; 36 µM (active) in assay [4]; 81.1 µM (active) in [6]; 67.8 µM (active) in [8].

The values are drawn from PubChem BioAssay (EPA / NIEHS).
